Results on 63 compounds are retold here after ChEMBL document CHEMBL4513216, “Probing the Open Global Health Chemical Diversity Library for Multistage-Active Starting Points for Next-Generation Antimalarials” (ACS Infect Dis, 2020).

In all, about 69,000 compounds went through this assay and about 8,600 (12%) showed an effect of 50% or more. What follows is part of a selection rich in strong results, with near analogues and random picks from the rest.

For this test, the system named is Plasmodium berghei. Briefly: Screen against P. berghei liver stage (PbLuc), transformed with Luciferase, at 10uM. Format: functional, HepG2. The note with it: tested at 10 uM.
As for `CCN(CC)S(=O)(=O)N1CCCC(c2cccc(C(=O)O)c2)C1` (stereo not drawn), the INHIBITION worked out at -31.5%.

With `O=C(NCCCO)c1cc(-c2cc[nH]n2)n2ccccc12`, the INHIBITION amounted to 15.4%.

Regarding `COc1ccc(NC(=O)N2CCCCC2c2ncc[nH]2)cc1` (stereo not drawn), the INHIBITION came out at 11.2%.

Consider `CC(C)c1nnc2n1CC(CNCc1ccc3c(c1)OCCO3)CC2` (stereo not drawn), for which the INHIBITION is 17%.

For `CCCN1CCN(C(=O)c2cncnc2C)[C@H]2CS(=O)(=O)C[C@H]21`, the INHIBITION turned out to be 51.2%.

On to `Cc1noc(CCNC(=O)NCc2ccc(N3CCCCC3)cc2)n1`, for which the INHIBITION was -95.7%.

With `NC(=O)N1CC[C@@H]2O[C@@H](COCC(=O)N3CCCC3)CC[C@@H]21`, the INHIBITION is reported as 15.4%.

Take `CC1c2ncc(Cn3cncn3)n2CCN1C(=O)c1ccsc1` (stereo not drawn): the INHIBITION was determined as 52%.

In the case of `CCC1=N[C@@]2(CC[C@@H]3CN(CC4CC4)C[C@@H]32)C(=O)N1CC`, the INHIBITION was determined as 7.31%.

Take `Cc1csc(C(Cc2ccsc2)NC(=O)CN(C)Cc2ccccn2)n1` (stereo not drawn): the INHIBITION turned out to be 28.3%.

As for `Cc1ccc(CN2C[C@@H](OCc3csc(C)n3)[C@H]3COC[C@H]32)s1`, the INHIBITION is -14.4%.

In the case of `CN(C)C(=O)c1cccn1-c1ccc2c(c1)OCCO2`, the INHIBITION was 9.16%.

For the compound `CCCn1nccc1NC(=O)CN1CCc2cnc(C(C)C)nc2C1`, the INHIBITION was found to be 55%.

On to `CCOc1ccnc(N2CCCN(C(=O)c3cc[nH]c3C)CC2)n1`, for which the INHIBITION was -7.31%.

Consider `CNc1ccnc(N2C[C@H]3CC[C@@H](C2)N(CCOC)C3=O)n1`, for which the INHIBITION is -144%.

Regarding `CN(C)C(=O)c1cn[nH]c1C1(C)CCN(c2ncccn2)CC1`, the INHIBITION is 12.45%.

For `CSC1(CNC(=O)CCc2ccc(Cl)s2)CCOCC1`, the INHIBITION is on record as -19.1%.

For the compound `Cc1nncn1CCNC(=O)C(C)(C)c1cccc(C(F)(F)F)c1`, the INHIBITION was found to be -0.758%.

As for `O=C1CC[C@H]2CN(Cc3ccc(Cl)s3)CC[C@H]2N1CCc1c[nH]cn1`, the INHIBITION was found to be 78.5%.

As to `COc1ccc(N(C)Cc2nc3c(cnn3C)c(=O)[nH]2)cc1OC`, the INHIBITION was 35.9%.

Turning to `CC(C)N1CCCCC1c1cc(CO)[nH]n1` (stereo not drawn), the INHIBITION was found to be -8.24%.

Take `Cc1nc(-c2cccc(N3CCC(NC4CCOCC4)CC3)c2)cs1`: the INHIBITION stood at 37.7%.

`O=C(c1ccc(C2CCNC2)cc1)N1CCC(N2CCC(O)CC2)CC1` (stereo not drawn): the INHIBITION is -8%.

As for `CCOCC(=O)NCCC(O)c1ccoc1` (stereo not drawn), the INHIBITION is 31.3%.

As for `COCCN1C(=O)CC[C@@H]2[C@H]1CCN2C(=O)N(C)C`, the INHIBITION is -37.8%.

As to `O=C(N1CCCC1)N1CCOCC2(C1)CN(c1ccccc1)C(=O)CO2` (stereo not drawn), the INHIBITION stood at -1.36%.

On to `c1ccc(CN2CCCC2)c(CNc2cncc3nnnn23)c1`, for which the INHIBITION worked out at -14.3%.

As for `c1cc(CNCc2ccnc(N3CCOCC3)c2)c2c(c1)OCCO2`, the INHIBITION is on record as 9.48%.

As for `CCn1ccnc1CN(C)c1cc(C2CC2)ncn1`, the INHIBITION was determined as 52.6%.

Turning to `Cc1nc(C)n(CCCNc2ncnc3onc(C)c23)n1`, the INHIBITION is recorded as 19.2%.

For the compound `CC(C)c1nnc2n1CCN(Cc1cc(Cl)c3c(c1)OCO3)C2`, the INHIBITION was found to be 33.7%.

With `CCN1CC2(CC1=O)CN(C(=O)N(C)C)CCN(S(C)(=O)=O)C2` (stereo not drawn), the INHIBITION was 31.9%.

With `O=C([C@@H]1COC[C@H]2CN(C3CCCC3)C[C@H]21)N1CCC(F)CC1`, the INHIBITION turned out to be 50.3%.

For the compound `COc1nc2ccn(CCc3cc(O)nc(C)n3)c(=O)c2cc1C#N`, the INHIBITION was determined as 58.3%.

As for `OC1(CN2CCCC2)CCCN(Cc2ccc(F)cc2Cl)C1` (stereo not drawn), the INHIBITION was 13.7%.

In the case of `CC(NC(=O)NCCCn1cncn1)c1ccccc1F` (stereo not drawn), the INHIBITION was 11.9%.

For the compound `Cc1ccc(NC(=O)C2CSCN2C(=O)c2cnccn2)cc1C` (stereo not drawn), the INHIBITION is recorded as 23.25%.

For the compound `Cc1nc2cc(C(=O)N3CCCC(n4ccnc4)C3)ccc2n1C` (stereo not drawn), the INHIBITION came to 33.3%.

In the case of `Cc1cnn(C2CCCN(C(=O)c3ccc(OCC4CC4)nc3)C2)c1` (stereo not drawn), the INHIBITION is reported as 13.483%.

Regarding `CCOC(=O)C1CCCN(c2nccc(-n3nc(C)cc3C)n2)C1` (stereo not drawn), the INHIBITION was 1.74%.

In the case of `COc1ccc(C(=O)N2C[C@@H](O)[C@H](NCc3cnc(C)cn3)C2)cc1`, the INHIBITION is 35.15%.

Turning to `Cn1cc(CCC(=O)NCc2ccccc2OC(C)(C)C)cn1`, the INHIBITION was determined as -1.3%.

On to `CC(NC(=O)NCCCO)c1ccc2c(c1)OCCO2` (stereo not drawn), for which the INHIBITION is listed as 52.1%.

`O=C(c1coc(COc2cccc(F)c2)n1)N1CC[C@H](O)[C@@H](O)C1`: the INHIBITION was 6.8%.

On to `Cc1nc(-c2cnn(C)c2)nc2c1CN(C(=O)c1cccn1C)CC2`, for which the INHIBITION is on record as -6.46%.

For `CC1(C)C(C(=O)NCCC2CN(Cc3c[nH]cn3)CCO2)C1(C)C` (stereo not drawn), the INHIBITION came to 55.5%.

Regarding `CCC(Nc1nc(CCN)nc2ccccc12)c1cc(C)ccn1` (stereo not drawn), the INHIBITION is recorded as -1.25%.

Take `O=C(NCCn1cccc1)C(c1ccccc1)N1CCCC1` (stereo not drawn): the INHIBITION was determined as 15.4%.

On to `O=C(NCC1(C(=O)O)CCC1)c1nnn(-c2ccc(F)cc2)c1C1CC1`, for which the INHIBITION is given as 20%.

As for `CCNc1c(NC(=O)NCCOC)c(=O)oc2ccccc12`, the INHIBITION was 69.9%.

Consider `CN(CCCOc1ccccc1)Cc1nccn1C`, for which the INHIBITION was 20.5%.

In the case of `Fc1cccc(CN2C[C@@H]3CN(Cc4ccccn4)C[C@@H]3C2)c1`, the INHIBITION is listed as 18.6%.

Consider `CC(C)n1nccc1NC(=O)CN1CCc2sccc2C1`, for which the INHIBITION is 49.3%.

For `COc1ccc2c(c1)OCC(CNC(=O)c1cnc(NC(C)C)nc1)C2` (stereo not drawn), the INHIBITION was -42.8%.

Consider `Cc1cnnn1Cc1ncn2c1CN(Cc1cccs1)CCC2`, for which the INHIBITION is given as 15.9%.

Consider `COC(=O)CN(C(=O)c1cc(C)c(F)cc1F)c1cccc(C)n1`, for which the INHIBITION was determined as 61.7%.

Regarding `CNC1CCCN(Cc2noc(C3CC3)n2)C1` (stereo not drawn), the INHIBITION is -17.4%.

On to `COCCN1C(=O)CC[C@@H]2[C@H]1CCN2C(=O)C1CCOCC1`, for which the INHIBITION stood at 52.3%.

As for `NC(=O)CN1CCCC(c2nccnc2Oc2cccc(F)c2)C1` (stereo not drawn), the INHIBITION is -39.4%.

Take `CCOC(=O)CNC(=O)N1CCOC(Cc2ccc(OC)cc2)C1` (stereo not drawn): the INHIBITION is -17.4%.

As for `NC(=O)NC(=O)CN1CCN(CC2CC2)c2ccccc21`, the INHIBITION was 35.3%.

As to `Cc1noc(C(C)C)c1C(=O)NCCN1CCCCCC1=O`, the INHIBITION came to 11.6%.

Turning to `CC(C)CCNC(=O)c1sccc1N(C)S(=O)(=O)c1ccccc1`, the INHIBITION worked out at 0%.
